TRPV1 ag: human TRPV1 agonism | Q8NER1 | TRPV1-expressing cells, Fluo-8 calcium influx, agonist mode | activation, % at 8.33 µM | actives 0.19% (n = 320,000); in the data active = activation above about 80%; inconclusive = between about 30% and that limit; also: 0% is about no effect
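Cells expressing TRPV1 were dye-loaded with Fluo-8 and read kinetically: 10 s baseline, 3 min after compound (agonist portion), then 2 min after EC20 capsaicin (allosteric enhancer portion). Calcium-bound dye fluorescence at 480/520 nm.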
D1 potentiator: enhances dopamine response at the human D1 receptor; P21728; HEK293 TREx D1 cells, calcium flux, dopamine EC20 potentiation; potentiation, % at 10 µM; actives 0.036% (n = 360,000); in the data active = potentiation above about 30%; also: 0% is about no effect
D1 agonist: activates the human D1 dopamine receptor; actives 1% (n = 360,000); P21728; HEK293 T-REx D1 cells, calcium flux, agonist mode; activation, % at 2 µM; in the data active = activation above about 30%; also: 0% is about no effect
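Tetracycline-induced HEK293 TREx D1 cells, force-coupled to calcium signalling, were dye-loaded with a no-wash calcium kit. Compound was pin-added after a 10 s baseline. Fluorescence was read kinetically at 1 cycle/s for 180 s, with calcium rises flagged as agonism.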
D1 antag: antagonists of human D1 dopamine receptor; actives 3.2% (n = 360,000); activity change, negative = inhibition, % at 10 µM; HEK293 TREx D1 cells, calcium flux, dopamine EC80; hits give low values; P21728; in the data active = activity change below about -30%; also: % is scaled to controls: 0 for no effect and ±100 for the full control effect
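HEK293 T-REx cells expressing inducible, force-coupled D1 receptor; no-wash Ca dye, 30–90 min RT. Cmpd → 180 s read at 1 Hz → EC80 DA → 180 s read.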
TRPV1 potentiator: potentiators of human vanilloid receptor 1 (TRPV1) | AID 540277 | actives 0.02% (n = 320,000) | potentiation, % at 8.33 µM | TRPV1-expressing cells, Fluo-8 calcium influx, capsaicin EC20 potentiation; in the data active = potentiation above about 80%; inconclusive = between about 30% and that limit; also: 0% is about no effect
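Cells expressing TRPV1 were dye-loaded with Fluo-8 and read kinetically: 10 s baseline, 3 min after compound (agonist portion), then 2 min after EC20 capsaicin (allosteric enhancer portion). Calcium-bound dye fluorescence at 480/520 nm.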
* marks the source's active call; other numbers are inactive results; ? = inconclusive; nt = no result given; ! = not active in a repeat. Sampled rows, rich in hits. Any-hit rate of the full collection: about 4.2%.

SMILES | TRPV1 ag | D1 potentiator | D1 agonist | D1 antag | TRPV1 potentiator
O=C(O)CSc1nnc(-c2ccc(O)cc2)o1 | nt | -2 | 0 | -3 | nt
CC(C)Cn1c(=O)c2ccccc2n2c(CCC(=O)Nc3ccc(F)c(F)c3)nnc12 | nt | -7 | 0 | -9 | nt
CC(C)Cn1cnc2c1c(=O)[nH]c(=O)n2Cc1ccccc1 | 0 | -2 | 2 | -47* | 7
CC(=O)Nc1ccc(N=Cc2c(O)c(C(=O)Nc3ccccc3)cc3ccccc23)cc1 | 25 | 4 | 186* | -20 | ?
Fc1cccc(CNc2ncnc3ccc(-c4cccc(Cl)c4)cc23)c1 | nt | -7 | 2 | 5 | nt
COc1ccc(-c2noc(CCCC(=O)NC3CCCCC3)n2)cc1 | 4 | -14 | 6 | -37* | 4
N#Cc1c(-c2ccccc2)cc(-c2ccccc2)nc1SCC(O)CS(=O)(=O)Cc1ccccc1 (stereo unspecified) | nt | -2 | 4 | 4 | nt
CN(C)c1ccc(/C=C2\N=C(c3ccc(Cl)c([N+](=O)[O-])c3)NC2=O)cc1 | 4 | -3 | 35* | -2 | 0
Nc1nc2c(ncn2[C@H]2C[C@H](O)[C@@H](CO)O2)c(=O)[nH]1 | 1 | -5 | 1 | -30* | -5
COCCN(Cc1nc2ccccc2c(=O)[nH]1)C(=O)c1cccc(S(=O)(=O)N2CCCC2)c1 | -1 | 0 | 2 | -55* | 1
c1ccc(CCCCN2C(Nc3ccccc3)=NC[C@@H]2Cc2ccccc2)cc1 | 6 | -10 | 45* | 9 | -7
COc1ccc(-c2nnc(SCC(=O)NCc3cccs3)n2CC(C)C)cc1 | 4 | 0 | 1 | -4 | 4
Cc1cc(=O)n(CC(=O)N2CCN(c3ccccc3F)CC2)c2c1c(C)nn2C | nt | -6 | 10 | -30* | nt
Cc1cccc(N(C)S(=O)(=O)c2ccc(-c3cnc(C4CC4)o3)cc2)c1 | ? | -10 | 9 | -38* | -5
COC1CCN(C(=O)c2ccc(OC3CCN(CCc4ccccc4)CC3)cc2)CC1 | 0 | -2 | 1 | -5 | 0
CCCc1cc(=O)[nH]c(SCC(=O)N(C)CC(=O)Nc2ccc(C)cc2)n1 | 0 | -8 | 2 | -36* | 1
CCc1ccc(N2CCn3c2nc2c3c(=O)n(Cc3ccc(F)cc3)c(=O)n2C)cc1 | nt | -6 | 11 | -46* | nt
CSc1nnc(-c2ccccc2N=Cc2c(C)[nH]n(-c3ccccc3)c2=O)c(=O)[nH]1 | -2 | 1 | -1 | -33* | 26
CC1=C(C(=O)Nc2ccccc2)C(c2ccc(C)o2)n2ncnc2N1 (stereo unspecified) | -5 | -12 | 2 | -60* | ?
CCOc1ccc(CCNC(=O)c2cnc3sc(N4CCC(C)CC4)nn3c2=O)cc1 | nt | 0 | 2 | 11 | nt
CC1(C)CC(NC(=O)Cc2ccccc2)CC(C)(C)N1 | -3 | -25 | 0 | 11 | 1
COc1ccc(-c2noc(CN(C(=O)C(C)Oc3ccc(C)cc3)C(C)C)n2)cc1 (stereo unspecified) | nt | -1 | 2 | -15 | nt
CCCOc1ccc(C(=O)N(Cc2cccs2)c2ccc(C)cc2)cc1 | nt | 0 | 23 | -23 | nt
COc1ccc2nc(SCC(=O)NC(C)C)[nH]c2c1 | -1 | 8 | 5 | 11 | 4
COc1ccc(CCNC(=O)c2cnc3sc(N4CCCC4)nn3c2=O)cc1OC | nt | -2 | 1 | 22 | nt
SMILES | TRPV1 ag | D1 potentiator | D1 agonist | D1 antag | TRPV1 potentiator
CC(C)(C)n1nnnc1C(c1cccnc1)N1CCN(c2ccccn2)CC1 (stereo unspecified) | -1 | -3 | 31* | -60* | 7
Nc1nc(COC(=O)c2ccc3c(c2)OCCO3)nc(Nc2ccccc2)n1 | 8 | -6 | 33* | -31* | 4
O=C(NCCCN1CCOCC1)c1c(O)c2cc(Br)cc(Br)c2[nH]c1=O | 4 | -2 | 4 | -36* | 1
Cc1csc2nc(COc3ccc(NC(=O)COc4ccc(F)cc4)cc3)cc(=O)n12 | nt | -5 | 8 | -17 | nt
Cc1ccc(-c2nn(-c3ccccc3)cc2/C=N/O)cc1 | -8 | 38* | 58* | -1 | 15
CC(C)[C@H](N)c1nnc(SCc2ccc(Cl)cc2)o1 | 11 | 6 | 3 | 6 | -24
O=C(Cn1c(=O)n(Cc2nc(-c3ccccc3)no2)c(=O)c2cc3c(cc21)OCO3)Nc1cccc(C(F)(F)F)c1 | nt | 2 | 5 | 3 | nt
CCN(C(=O)C(=O)Nc1ccc2nc3n(c(=O)c2c1)CCCCC3)c1ccc(F)cc1 | nt | 2 | 1 | -39* | nt
Cc1ccc(S(=O)(=O)c2nnn3c2nc(NC2CCCCCC2)c2sccc23)cc1C | nt | -1 | 2 | -13 | nt
CN1CCN(c2ccc(NC(=O)c3ccc(Cl)cc3Cl)cc2)CC1 | 4 | -15 | 5 | -44* | -5
Cc1onc(-c2c(F)cccc2Cl)c1C(=O)c1ccccc1O | -6 | -11 | 9 | -41* | -7
O=[N+]([O-])c1ncccc1OCc1ccc(-c2ccccc2)cc1 | 2 | -7 | 6 | -33* | 12
O=S(=O)(c1ccc(Cl)cc1)c1nc(-c2cccs2)oc1N1CCCCC1 | nt | 2 | 2 | 26 | nt
COCCNC(=O)c1cccc(OC2CCN(Cc3ccccc3OC(F)F)CC2)c1 | 6 | -6 | 1 | -23 | -7
COc1ccc(CCNC(=O)c2nn(-c3ccc(C)cc3)c(=O)c3c2c2ccccc2n3C)cc1OC | nt | 6 | 19 | -16 | nt
CC(C)c1cc2c(s1)c1cnn(Cc3ccccc3F)c(=O)c1n2C | nt | -3 | 13 | 5 | nt
CC1c2ccsc2CCN1S(=O)(=O)c1ccccc1 (stereo unspecified) | ? | 0 | 5 | -1 | -18
COc1ccc(-n2nnc(C(=O)Nc3ccccc3F)c2N)cc1 | nt | -5 | 0 | -19 | nt
O=C(Nc1ccc(O)c(-c2nc3ccccc3o2)c1)c1sc2ccccc2c1Cl | nt | 0 | 0 | -30* | nt
Cc1ccc(C(=O)N2CCc3cc(CNC(=O)CSc4ccccc4)ccc32)cc1 | nt | 0 | 2 | 0 | nt
COc1ccc(CNC(=S)NCc2ccc(F)cc2)cc1OC | ? | -5 | 9 | -9 | -13
O=C(CNS(=O)(=O)c1c(Cl)cccc1Cl)OCc1csc(-c2ccccc2)n1 | -1 | 0 | 7 | -48* | 8
CCOC(=O)c1c(C)[nH]c(C(=O)N/N=C/c2cccc(OC)c2)c1C | -2 | -7 | 4 | -21 | 12
CCCN(CC1CC1)C(=O)COC(=O)c1[nH]c(C)c(C(=O)OCC)c1C | -4 | -7 | 30* | 15 | 5
COc1ccc(OCCSc2nnc(CCNC(=O)c3ccc(OC)cc3)n2C)cc1 | -4 | -8 | 1 | 8 | 5
CC(C)C(=O)Nc1ccc(C(=O)Nc2ccc(S(=O)(=O)N3CCOCC3)cc2)cc1 | 4 | -7 | 6 | 1 | -13
Cc1ccc([N+](=O)[O-])cc1NC(=O)CCSc1ccc(Cl)cc1 | -3 | -9 | 34* | -42* | -5
N#Cc1cc2ccccc2nc1SCC(=O)Nc1ccccc1N1CCOCC1 | ? | -3 | 62* | -10 | -1
CC(C)c1nn2c(=O)cc(COC(=O)c3ccc(NC(=O)CCc4ccccc4)cc3)nc2s1 | nt | 0 | 4 | -18 | nt
CC(=O)c1ccc(N2CCN(S(=O)(=O)c3ccc4c5c3CC(=O)N5CC(C)S4)CC2)cc1 (stereo unspecified) | -1 | -13 | 7 | -57* | -1

Screening results: PubChem, National Center for Advancing Translational Sciences (NCATS)
